Reference: PubChem BioAssay (Tox21)
Inconclusive results are not listed. The source made the active and inactive calls. Unless noted, calls follow the shape of the dose curve; as a rule, active = well fitted curve in the direction sought with a large enough effect in the repeat runs; inconclusive = weak or mixed curves; inactive = no such curve, though single readings can be large; an effect the other way counts as inactive or inconclusive.

Tests used:
[1] = molecular target: Thyrotropin receptor (Homo sapiens) (UniProt P16473); test: qHTS assay to identify small molecule agonists of the thyroid stimulating hormone receptor (TSHR) signaling pathway (AID 1224843; calls by dose curve; also: nearly all actives have a fitted effect of over 45% in size)
Sequence of Thyrotropin receptor (Homo sapiens) (P16473 whole entry, looked up): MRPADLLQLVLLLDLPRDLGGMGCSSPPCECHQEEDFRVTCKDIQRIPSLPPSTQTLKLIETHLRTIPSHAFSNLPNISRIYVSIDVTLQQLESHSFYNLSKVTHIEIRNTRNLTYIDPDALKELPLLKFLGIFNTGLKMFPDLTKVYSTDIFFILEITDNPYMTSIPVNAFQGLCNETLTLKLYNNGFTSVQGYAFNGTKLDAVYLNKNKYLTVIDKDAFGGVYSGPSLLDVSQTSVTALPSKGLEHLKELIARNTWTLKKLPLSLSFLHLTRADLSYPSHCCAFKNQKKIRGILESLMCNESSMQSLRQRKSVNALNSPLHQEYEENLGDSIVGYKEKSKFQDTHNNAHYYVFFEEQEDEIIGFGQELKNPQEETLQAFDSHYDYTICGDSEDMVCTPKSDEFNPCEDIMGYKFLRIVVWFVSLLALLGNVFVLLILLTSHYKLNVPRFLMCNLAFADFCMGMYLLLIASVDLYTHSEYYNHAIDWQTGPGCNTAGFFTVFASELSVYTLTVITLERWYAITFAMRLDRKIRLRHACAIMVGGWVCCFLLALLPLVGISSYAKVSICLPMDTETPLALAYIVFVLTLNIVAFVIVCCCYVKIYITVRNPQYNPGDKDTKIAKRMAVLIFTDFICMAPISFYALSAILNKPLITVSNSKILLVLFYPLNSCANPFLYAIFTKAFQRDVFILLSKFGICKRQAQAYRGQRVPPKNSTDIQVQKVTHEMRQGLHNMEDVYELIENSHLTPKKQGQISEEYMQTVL
Procedure, shortened: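 Agonist-mode screen: TSHR HEK293 cells received test chemicals for half an hour at room temperature, then HTRF cAMP detection reagents for one hour prior to fluorescence measurement. Each chemical ran as a 15-concentration series, triplicated.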

[2] = qHTS assay to identify small molecule agonists of the hypoxia (HIF-1) signaling pathway - cell viability counter screen (AID 1224844; calls by dose curve; also: nearly all actives have a fitted effect of over 50% in size)
Procedure, shortened: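 In this counter screen, HRE-bla ME-180 cell viability after 17 hrs of compound exposure at 37C was read by CellTiter-Glo luminescence, multiplexed with the beta-lactamase reporter measurement.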

[3] = qHTS assay to identify small molecule agonists of H2AX (AID 1224845; active = well fitted activation curve with a large enough effect in the signal ratio in the repeat runs, not every such curve was filed as active; the % refers to the signal ratio)
Procedure, shortened: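 Wild-type CHO-K1 cells, plated overnight, exposed 3hr at 37C to 15 concentrations (0.76% DMSO final). Lysed, then HTRF anti-pH2AX (S139) cryptate and anti-H2AX-d2 antibodies, 24 hr room temperature; 665/620 nm emission read.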

[4] = qHTS assay to identify small molecule agonists of the hypoxia (HIF-1) signaling pathway (AID 1224846; active = well fitted activation curve with a large enough effect in the signal ratio in the repeat runs, not every such curve was filed as active; the % refers to the signal ratio)
Procedure, shortened: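 ME-180 HRE-bla reporter cells; compounds in DMSO, 17 h at 37C; read-out beta-lactamase via CCF4-AM FRET.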

[5] = qHTS assay to identify small molecule agonists of H2AX - cell viability counter screen (AID 1224847; calls by dose curve; also: top concentration of the series differs between compounds; nearly all actives have a fitted effect of over 30% in size)
Procedure, shortened: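 Counter-screen for viability: CellTiter-Glo ATP luminescence read after 3 h compound treatment (15-point titration, 0.76% DMSO final) of CHO-K1 cells at 37C, with 30 min room-temperature reagent incubation.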

[6] = qHTS assay to identify small molecule antagonists of the estrogen related receptor (ERR) signaling pathway from Tox21 library (AID 1224848); also: nearly all actives have a fitted effect of over 50% in size
Procedure, shortened: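 Quantitative high-throughput format: ERR reporter cells (2,000/well) pre-incubated 6 h, treated 18 h at 37 C with compounds in DMSO alongside positive and negative controls, then read by ONE-Glo luminescence.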

[7] = qHTS assay to identify small molecule agonists of the estrogen related receptor (ERR) signaling pathway from Tox21 library (AID 1224849; calls by dose curve; also: nearly all actives have a fitted effect of over 15% in size); conditions: ERR reporter cell line, ONE-Glo luciferase, 18 h; at 92.4 µM (top of the series) unless noted
Procedure, shortened: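 Luciferase activity in ERR pathway reporter cells served as the agonist readout; exposure lasted 18 h at 37 C, with ONE-Glo detection after 30 min at room temperature.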

[8] = qHTS RealTime-Glo MT Cell Viability Assay in HepG2 cells - 24 hour (AID 1224867); also: nearly all actives have a fitted effect of over 50% in size
Procedure, shortened: (§1)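 qHTS, HepG2, 600 cells/well, RealTime-Glo (NanoLuc + prosubstrate) added with cells; 5 h preincubation; DMSO compound addition; 37 C; luminescence at 0/8/16/24/32/40 h.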

[9] = qHTS RealTime-Glo MT Cell Viability Assay in HEK293 cells - 32 hour (AID 1224868); also: top concentration of the series differs between compounds; nearly all actives have a fitted effect of over 50% in size
Procedure, shortened: (§2)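 Assay medium contained NanoLuc luciferase plus cell-permeant prosubstrate, added with HEK293 cells at 600 cells/well. After 5 h at 37 C/5% CO2 compounds were added; plates stayed at 37 C for 40 h with serial luminescence reads.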

[10] = A CellTox Green Cytotoxicity Assay to monitor cytotoxicity in HEK293 cells - 0 hour (AID 1224869); also: nearly all actives have a fitted effect of over 50% in size
Procedure, shortened: (§3)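 Real-time, in one plate: 600 HEK293 cells/well with dead-cell DNA dye, pinned compound after 5 h, 37 C incubation over 40 h; viable cells give no appreciable fluorescence.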

[11] = qHTS RealTime-Glo MT Cell Viability Assay in HepG2 cells - 40 hour (AID 1224870); also: nearly all actives have a fitted effect of over 50% in size
Procedure, shortened: (§4)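 HepG2 cells (600/well) mixed with RealTime-Glo MT reagent, settled 5 h at 37 C/5% CO2 before compound addition. Nonlytic NanoLuc luminescence from viable-cell prosubstrate reduction read repeatedly during 40 h treatment at 37 C.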

[12] = A CellTox Green Cytotoxicity Assay to monitor cytotoxicity in HEK293 cells - 40 hour (AID 1224871); also: nearly all actives have a fitted effect of over 45% in size
Procedure, shortened: as §3

[13] = qHTS RealTime-Glo MT Cell Viability Assay in HEK293 cells - 16 hour (AID 1224872)
Procedure, shortened: as §2

[14] = qHTS RealTime-Glo MT Cell Viability Assay in HepG2 cells - 8 hour (AID 1224873); also: nearly all actives have a fitted effect of over 55% in size
Procedure, shortened: as §4

[15] = qHTS RealTime-Glo MT Cell Viability Assay in HEK293 cells - 40 hour (AID 1224874); conditions: RealTime-Glo luminescence; max response: stronger effect = lower value; also: nearly all actives have a fitted effect of over 50% in size
Procedure, shortened: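 Kinetic, non-lysing viability readout. Seed HEK293 (600/well) with reagent, incubate 5 h at 37 C/5% CO2, pin 23 nL compound in DMSO, incubate at 37 C, read luminescence at 0, 8, 16, 24, 32, 40 h.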

[16] = A CellTox Green Cytotoxicity Assay to monitor cytotoxicity in HEK293 cells - 24 hour (AID 1224875); also: nearly all actives have a fitted effect of over 45% in size
Procedure, shortened: as §3

[17] = A CellTox Green Cytotoxicity Assay to monitor cytotoxicity in HepG2 cells - 16 hour (AID 1224876); also: nearly all actives have a fitted effect of over 45% in size
Procedure, shortened: (§5)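 Cytotoxicity was tracked as dead-cell DNA fluorescence in HepG2 cells treated with test compounds at 37 C; each time-point value comes from one kinetic series spanning 0, 8, 16, 24, 32 and 40 h.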

[18] = qHTS RealTime-Glo MT Cell Viability Assay in HepG2 cells - 32 hour (AID 1224877); also: nearly all actives have a fitted effect of over 55% in size
Procedure, shortened: as §1

[19] = A CellTox Green Cytotoxicity Assay to monitor cytotoxicity in HepG2 cells - 24 hour (AID 1224878); also: nearly all actives have a fitted effect of over 45% in size
Procedure, shortened: as §5

[20] = A CellTox Green Cytotoxicity Assay to monitor cytotoxicity in HepG2 cells - 40 hour (AID 1224879); also: nearly all actives have a fitted effect of over 40% in size
Procedure, shortened: as §5
% is scaled to controls: 0 for no effect and ±100 for the full control effect.

C[N+](C)(C)CCCl
inactive: Potency [1] | Potency [2] | Potency [3] | outcome [4] | Potency [5] | Potency [6] | activity change, positive = activation [7] 3.38% | Potency [8] | Potency [9] | Potency [10] | Potency [11] | Potency [12] | Potency [13] | Potency [14] | max response [15] 21.2% | Potency [16] | Potency [17] | Potency [18] | Potency [19] | Potency [20]

CCBr
inactive: Potency [1] | Potency [2] | Potency [3] | outcome [4] | Potency [5] | Potency [6] | activity change, positive = activation [7] 6.77% | Potency [8] | Potency [9] | Potency [10] | Potency [12] | Potency [13] | Potency [14] | max response [15] 6.85% | Potency [16] | Potency [17] | Potency [18] | Potency [19] | Potency [20]

Cc1ccc2ccccc2c1
inactive: Potency [1] | Potency [2] | Potency [3] | outcome [4] | Potency [5] | Potency [6] | activity change, positive = activation [7] -0.842% | Potency [8] | Potency [9] | Potency [10] | Potency [11] | Potency [12] | Potency [13] | Potency [14] | max response [15] 0.388% | Potency [16] | Potency [17] | Potency [18] | Potency [19] | Potency [20]

CC(C)(CCl)C(=O)Cl
inactive: Potency [1] | Potency [2] | Potency [3] | outcome [4] | Potency [5] | Potency [8] | Potency [9] | Potency [10] | Potency [11] | Potency [12] | Potency [13] | Potency [14] | max response [15] 0.815% | Potency [16] | Potency [18] | Potency [19] | Potency [20]

CCC(Cl)CCl (centres undefined)
inactive: Potency [1] | Potency [2] | Potency [3] | outcome [4] | Potency [5] | Potency [6] | activity change, positive = activation [7] -1.76% | Potency [8] | Potency [9] | Potency [10] | Potency [11] | Potency [12] | Potency [13] | Potency [14] | max response [15] 2.27% | Potency [16] | Potency [17] | Potency [18] | Potency [19] | Potency [20]

O=C(NC(=O)c1c(F)cccc1F)Nc1ccc(OC(F)(F)C(F)OC(F)(F)F)c(Cl)c1 (centres undefined)
inactive: Potency [1] | Potency [2] | Potency [3] | outcome [4] | Potency [5] | Potency [6] | activity change, positive = activation [7] -11.9% [at 42.5 µM] | Potency [8] | Potency [9] | Potency [10] | Potency [12] | Potency [14] | max response [15] -1.18% | Potency [16] | Potency [17] | Potency [18] | Potency [19] | Potency [20]
